CHO-K1 Ca antag: counter-screen for M1 antagonists: effect in parental CHO-K1 cells | ATP-induced calcium, Fluo-8 fluorescence | 0.6% of 360,000 active | inhibition, % at 3 µM;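 active = inhibition above a per-plate cutoff, the plate's mean sample inhibition plus 3 SD, cut at about 24% in these data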
CHO-K1 Ca ag: counter-screen for M1 agonists: effect in parental CHO-K1 cells | Fluo-8 calcium fluorescence; scaled to maximal ATP response, vehicle zero | activation, % at 3 µM | 0.48% of 360,000 active; in the data active = activation above about 15%;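 note: untransfected CHO-K1 host cells lacking M1 receptor as counterscreen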
CHRM1 PAM: human M1 muscarinic receptor positive allosteric modulators, primary screen, CHO-K1 cells, Fluo-8 calcium fluorescence, 1536-well; Muscarinic acetylcholine receptor M1 (Homo sapiens), P11229; CHO-K1 hM1, ACh EC20; 0% = ACh EC20, 100% = maximal ACh; activation, % at 3 µM; 0.088% of 360,000 active; in the data active = activation above about 19%, passing the limit was not always enough
Target sequence (P11229 whole entry, looked up): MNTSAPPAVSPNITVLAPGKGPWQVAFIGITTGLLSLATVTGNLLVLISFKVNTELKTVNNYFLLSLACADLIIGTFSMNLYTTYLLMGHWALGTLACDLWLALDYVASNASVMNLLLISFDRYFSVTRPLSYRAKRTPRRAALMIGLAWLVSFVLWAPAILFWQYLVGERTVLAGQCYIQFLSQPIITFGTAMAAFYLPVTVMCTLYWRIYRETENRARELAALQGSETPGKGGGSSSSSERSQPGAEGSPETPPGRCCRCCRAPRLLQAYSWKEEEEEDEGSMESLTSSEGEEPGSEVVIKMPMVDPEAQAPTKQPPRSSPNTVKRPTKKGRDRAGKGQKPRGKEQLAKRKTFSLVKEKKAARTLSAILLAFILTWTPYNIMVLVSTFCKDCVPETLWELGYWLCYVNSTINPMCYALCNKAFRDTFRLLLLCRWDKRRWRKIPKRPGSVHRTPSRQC
M1 antag: human M1 muscarinic receptor antagonists, primary screen, CHO-K1 cells, Fluo-8 calcium fluorescence, 1536-well. Muscarinic acetylcholine receptor M1 (Homo sapiens), P11229. CHO-K1 hM1, ACh EC80 antagonist. inhibition, % at 3 µM. 1.3% of 360,000 active;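 active = percent inhibition above its own plate's cutoff, namely the mean of that plate's compound wells plus 3 SD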;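 note: peak over basal fluorescence ratio during 140 s after agonist addition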
CHO-K1 Ca PAM: nonselective calcium activators in parental CHO-K1 cells, primary screen, counter-screen for M1 PAM project, cell-based, Fluo-8 calcium fluorescence, full deck, 1536-well. ATP EC20; 0% at ATP EC20, 100% at ATP max. 0.02% of 360,000 active. activation, % at 3 µM;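 active = activation above the run cutoff, the mean activation of all test compounds plus 3 SD, cut at about 40% in these data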;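 note: peak over basal fluorescence ratio in a 140 s read after ATP addition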
CHRM1 agonist: human M1 muscarinic receptor agonists, primary screen, Fluo-8 calcium fluorescence, CHO-K1 cells, HTS; AID 588814, 2011; activation, % at 3 µM; 0.33% of 360,000 active; Muscarinic acetylcholine receptor M1 (Homo sapiens), P11229; CHO-K1 hM1, agonist mode; 0% DMSO, 100% acetylcholine EC100;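 active = activation above the run's mean compound activation plus 3 SD, cut at about 16% in these data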;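 note: peak over basal fluorescence ratio within a 140 s kinetic read after compound addition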
Each line names hits and unclear results; the compound was inactive in the other large screens. In the library only some 2.3% were active in any assay of this set; here they are far more common.

CCN(CC(=O)Nc1cc(Cl)ccc1C)C(=O)C1COc2ccccc2O1 (centres undefined)	none
COc1ccc(C(=O)NCCn2ccc3ccccc32)c(OC)c1	CHO-K1 Ca PAM 41
CN(C)C(=O)c1cccc(-c2cccc(-c3nc(C(=O)NCc4ccccc4)cc4c3[C@@H](CCO)N(S(=O)C(C)(C)C)C4)c2)c1 (some centres undefined)	CHO-K1 Ca antag 25
N#Cc1cn(CCOC(=O)c2cccc(C(F)(F)F)c2)c(=O)[nH]c1=O	CHO-K1 Ca antag 37
O=C(O)CC(c1ccc(Cl)cc1)N1Cc2ccccc2C1=O (centres undefined)	none
Cc1c(C(=O)OC(C)C(C)C[N+](C)(C)C)oc2ccccc12 (centres undefined)	M1 antag 98.9
O=[N+]([O-])c1cccc(S(=O)(=O)[N-]c2nc3ccccc3nc2-n2cc[n+](Cc3ccccc3)c2)c1	none
O=C(Nc1ccc(Br)c(C(F)(F)F)c1)c1ccc(C(F)(F)F)cc1	M1 antag 63.4
NC(=O)c1ccc(NC(=O)COC(=O)c2ccc(Br)o2)cc1	none
COc1ccc(-c2csc(Nc3ccc(S(=O)(=O)Nc4cc(OC)nc(OC)n4)cc3)n2)cc1	none
NC(=O)CN1CCOCCOCCN(CC(N)=O)CCOCCOCC1	CHO-K1 Ca antag 49
Cc1cccc[n+]1CC(=O)N1c2ccccc2Sc2ccccc21	M1 antag 99
CCOC(=O)N1CCN(c2nc(-c3ccco3)cc(C(F)(F)F)n2)CC1	none
CCOC(=O)C1CCCN(C(=O)COc2ccc(S(=O)(=O)N3CCOCC3)cc2)C1 (centres undefined)	CHRM1 agonist 31
CN(C)S(=O)(=O)c1ccc(C(=O)Nc2ccc(CN3CCCC3)cc2)cc1	M1 antag 41
Cc1ccc(NC(=O)C2CCN(S(=O)(=O)c3ccc(N4CCCC4=O)cc3)CC2)cc1Cl	CHO-K1 Ca antag 32, CHO-K1 Ca ag 16, M1 antag 47
CCN(CC)CCCn1c(C)cc2c(c1=O)C(c1cccc(Cl)c1)C(C#N)=C(N)O2 (centres undefined)	M1 antag 60
COc1cccc(C(=O)N2CCN(C3CCC(c4ccccc4)CC3)CC2)c1OC (centres undefined)	CHRM1 agonist 43
CCN(CC)C(=O)N1c2ccccc2Sc2ccccc21	none
O=C(Nc1ccc(Cl)cc1)c1nc[nH]c1C(=O)N1CCN(c2ccccc2)CC1	none
CCn1c(Cc2ccccc2)n[nH]c1=S	none
Cc1cc(C)c2c(n1)nn1c(N3CCN(c4ccccc4)CC3)cc(C)nc21	CHO-K1 Ca antag 33.2
O=C(COc1ccccc1)N=C1SC2CS(=O)(=O)CC2N1c1ccccc1F (centres undefined)	none
COC(=O)c1ccc(OCC(=O)c2ccccc2)cc1	none
O=C(CNC1CCCCCC1)Nc1ccc(S(=O)(=O)NC2CC2)cc1	M1 antag 31.6
Cc1cc(C(=O)Nc2cccc3c2O[C@H](CN(C)CC2CC2)[C@@H](C)CN([C@H](C)CO)C3=O)n(C)n1	CHO-K1 Ca PAM 56
CCOC(=O)c1sc(=S)n(-c2cccc(C(F)(F)F)c2)c1SC	none
CC(C)c1ccccc1NC(=O)COC(=O)c1c2c(nc3ccccc13)CCN(Cc1ccccc1)C2	M1 antag 37.4
S=C(NCc1ccccc1)NCc1cccc(Cl)c1	CHO-K1 Ca antag 60
Cc1ccc2c(c1)c1c(n2CC(O)CN2CCCCC2C)CCCC1 (centres undefined)	M1 antag 42
O=C(NCc1ccc2c(c1)OCO2)c1ccc2c(c1)N(Cc1c(F)cccc1Cl)C(=O)CS2	M1 antag 40
CN(C(=O)COC(=O)c1ccc(F)c(S(=O)(=O)N2CCOCC2)c1)C1CCS(=O)(=O)C1 (centres undefined)	none
Cc1cc(C)nc(N2CCCC(C(=O)NCc3ccc4c(c3)OCO4)C2)n1 (centres undefined)	none
CC1(C)CC2(C)CC(=O)C1C(C(=O)O)C2C(=O)O (centres undefined)	none
Cc1cc(C(=O)CCl)c(C)n1CCc1ccc(Cl)cc1	M1 antag 33
Cc1noc(C)c1CSCC(=O)Nc1nc2ccc(F)cc2s1	none
